# Measured values: PubChem BioAssay
# Active and inactive are the calls of the source. Unless noted, how the calls were made is not given here.
# What was measured:
# [1] = resazurin metabolic signal in HepG2 cells – cell-based, resazurin fluorescence, 24 h, PK04 Diversity Set, profiling panel (AID 1172); conditions: HepG2 viability, higher = more signal; further: test concentration not given here
# [2] = budding yeast growth changes without added modifier – OD600, strain BY4716, 24 h, basal condition, primary screen (AID 1173); conditions: S. cerevisiae BY4716 growth, OD600, 24 h; higher = more signal, called active from +8 up or from −8 down
# [3] = viability profiling in MM1S myeloma cells – cell-based, resazurin fluorescence, basal, 24 h, PK04 Diversity Set, profiling panel (AID 1174); conditions: higher = more signal, called active from +8 up or from −8 down;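 further: MM1S multiple myeloma cell line; test concentration not given here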
# [4] = target: Dihydroorotate dehydrogenase (quinone), mitochondrial (Plasmodium falciparum (isolate 3D7)) (UniProt Q08210); experiment: inhibition of P. falciparum DHODH – biochemical, C-terminal His tag, absorbance 600 nm, primary screen (AID 1175); conditions: PfDHODH enzyme, DCIP absorbance 600 nm; higher = more signal, called active from +8 up or from −8 down;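 further: recombinant parasite enzyme with a five histidine tag at its C terminus; test concentration not given here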
# Chain of Dihydroorotate dehydrogenase (quinone), mitochondrial (Plasmodium falciparum (isolate 3D7)) (Q08210 whole entry, looked up): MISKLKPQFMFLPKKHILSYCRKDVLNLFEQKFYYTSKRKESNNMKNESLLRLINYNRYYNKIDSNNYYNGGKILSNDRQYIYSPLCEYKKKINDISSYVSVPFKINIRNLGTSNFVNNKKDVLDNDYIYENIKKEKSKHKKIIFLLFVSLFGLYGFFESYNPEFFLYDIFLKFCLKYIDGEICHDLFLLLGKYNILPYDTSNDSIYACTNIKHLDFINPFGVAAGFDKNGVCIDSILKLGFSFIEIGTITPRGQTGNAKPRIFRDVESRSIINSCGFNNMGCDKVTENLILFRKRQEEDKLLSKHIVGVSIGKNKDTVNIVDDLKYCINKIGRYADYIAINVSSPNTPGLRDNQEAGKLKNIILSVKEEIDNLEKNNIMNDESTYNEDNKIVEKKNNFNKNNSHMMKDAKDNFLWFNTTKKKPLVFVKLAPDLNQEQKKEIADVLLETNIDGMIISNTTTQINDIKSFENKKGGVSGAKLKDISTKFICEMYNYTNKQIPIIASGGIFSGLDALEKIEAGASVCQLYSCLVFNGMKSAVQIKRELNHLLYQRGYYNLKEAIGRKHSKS
# [5] = inhibition of PAO1 biofilm formation – strain PAO1, LB-PBS medium, absorbance 600 nm, primary screen (AID 1176); further: test concentration not given here; conditions: P. aeruginosa PAO1 growth/biofilm, A600, 12 h; higher = more signal
# [6] = growth modulation of vineyard yeast isolate – strain RM11-1a, OD600, basal, 24 h, primary screen (AID 1177);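 further: cultures grown under basal conditions with no added stressor; test concentration not given here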; conditions: S. cerevisiae RM11-1a growth, OD600, 24 h; higher = more signal, called active from +8 up or from −8 down
# [7] = growth of efflux-deficient E. coli DRC39 – strain DRC39, OD650, 24 h, E. coli filamentation inducers, primary screen (AID 1178);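 further: growth measured as culture turbidity by optical density at 650 nm; test concentration not given here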; conditions: E. coli DRC39 acrAB, higher = more signal, called active from +8 up or from −8 down
# [8] = growth of efflux-deficient E. coli DRC39 – strain DRC39, OD650, 48 h, E. coli filamentation inducers, primary screen (AID 1179);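 further: screen aims at cell division blockers that make cells filament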; conditions: E. coli DRC39 delta-acrAB growth, higher = more signal, called active from +8 up or from −8 down
# [9] = viability profiling in RPMI8226 myeloma cells – cell-based, resazurin fluorescence, basal, 24 h, PK04 Diversity Set, profiling panel (AID 1180); conditions: higher = more signal;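 further: RPMI8826 multiple myeloma cell line at 5000 cells per well; test concentration not given here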
# [10] = target: E3 ubiquitin-protein ligase XIAP (Homo sapiens) (UniProt P98170); experiment: small molecules binding XIAP protein – biophysical, small-molecule microarray, fluorescence 635 nm, primary screen (AID 1181); conditions: higher = more signal;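 further: score merges 667 nm emission and signal to noise over triplicate slides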
# Chain of E3 ubiquitin-protein ligase XIAP (Homo sapiens) (P98170 whole entry, looked up): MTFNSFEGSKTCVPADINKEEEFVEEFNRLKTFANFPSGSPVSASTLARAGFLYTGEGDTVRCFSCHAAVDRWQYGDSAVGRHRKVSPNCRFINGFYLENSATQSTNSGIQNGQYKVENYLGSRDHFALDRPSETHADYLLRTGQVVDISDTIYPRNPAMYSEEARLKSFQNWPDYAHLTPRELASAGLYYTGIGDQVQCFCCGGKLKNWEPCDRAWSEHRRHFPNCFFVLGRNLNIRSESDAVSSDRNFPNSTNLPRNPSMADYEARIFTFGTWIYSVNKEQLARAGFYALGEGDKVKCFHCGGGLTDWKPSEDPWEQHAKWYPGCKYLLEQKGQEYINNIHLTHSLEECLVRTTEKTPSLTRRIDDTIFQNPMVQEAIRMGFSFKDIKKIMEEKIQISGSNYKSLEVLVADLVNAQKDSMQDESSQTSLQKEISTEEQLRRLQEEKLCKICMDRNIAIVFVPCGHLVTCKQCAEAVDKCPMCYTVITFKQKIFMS
Structure (SMILES),z-score [1],z-score [2],z-score [3],composite z-score [4],z-score [5],z-score [6],z-score [7],z-score [8],z-score [9],composite z-score [10]
O=C1[C@@]23C=C(Br)[C@H](C[C@@H]2COC3)[C@@]12CO2,-0.198,-0.237 (inactive),-0.402 (inactive),0.571 (inactive),0.224 (inactive),0.254 (inactive),-0.417 (inactive),-0.0396 (inactive),-0.373,-0.102
COC(=O)[C@@]1(Cc2ccccc2CN=[N+]=[N-])N=C(c2ccc(OCCCO)cc2)O[C@H]1c1ccccc1CN=[N+]=[N-],-1.67,1.66 (inactive),-4.85 (inactive),2.46 (inactive),2.8 (inactive),2.88 (inactive),1.53 (inactive),-0.47 (inactive),-4.32,-0.113
O=C1N(CCS(=O)(=O)c2ccccc2)Cc2ccccc2[C@@H]2OC(c3ccc(OCCCO)cc3)=N[C@]12CCS(=O)(=O)c1ccccc1,0.638,1.6 (inactive),0.298 (inactive),0.324 (inactive),1.71 (inactive),2.85 (inactive),0.958 (inactive),0.31 (inactive),-0.458,-0.0062
CN(C)C(=O)[C@@]1(Cc2ccccc2N=[N+]=[N-])N=C(c2ccc(OCCCO)cc2)O[C@H]1c1ccccc1,0.329,-1.23 (inactive),-3.18 (inactive),0.346 (inactive),0.274 (inactive),0.751 (inactive),-0.105 (inactive),-1.1 (inactive),-3.04,0.102
COc1cc2c(cc1O)C(c1ccc(CN3CCCC3)cc1)N(C)CC2 (stereo not given),-0.392,0.447 (inactive),-1.36 (inactive),-0.65 (inactive),-0.255 (inactive),0.697 (inactive),0.0615 (inactive),0.382 (inactive),-0.891,0.415
COc1ccc([Si](C)(C)[C@@H]2[C@@H](CCn3cc([C@H](O)c4ccccc4)nn3)O[C@]3(C(=O)N(c4ccccc4)c4ccccc43)[C@H]2C)cc1,-2.07,-0.284 (inactive),-3.04 (inactive),-0.204 (inactive),1.08 (inactive),0.77 (inactive),-0.434 (inactive),-0.502 (inactive),-3.15,-0.131
CC(C)(C)OC(=O)CC[C@]12N=C(c3ccc(OCCCO)cc3)O[C@H]1c1ccccc1N(Cc1ccccc1)C2=O,0.851,0.342 (inactive),-0.922 (inactive),-0.316 (inactive),0.95 (inactive),2.29 (inactive),1.1 (inactive),0.124 (inactive),-1.55,0.0968
COc1ccc(C#Cc2ccc3c(c2)[C@]2(C(=O)N3)[C@H](c3ccc(OCCO)cc3)N3[C@H](c4ccccc4)[C@H](c4ccccc4)OC(=O)[C@H]3[C@@H]2C(=O)N2CCc3cc(OC)c(OC)cc3C2)cc1,0.36,2.06 (inactive),-0.224 (inactive),-1.84 (inactive),2.68 (inactive),2.33 (inactive),-0.479 (inactive),-0.324 (inactive),0.0844,0.107
COCCOC(=O)N1C(=O)[C@@]2(c3cc(C#CCCO)ccc31)[C@H](C(=O)N1CCCCCCC1)[C@H]1C(=O)O[C@H](c3ccccc3)[C@H](c3ccccc3)N1[C@@H]2c1ccccc1OCCO,-0.0873,0.348 (inactive),0.413 (inactive),-0.0989 (inactive),0.898 (inactive),0.881 (inactive),-0.759 (inactive),-0.359 (inactive),0.3,0.113
COC(=O)[C@@]1(Cc2ccc(F)cc2)[C@H]2c3cc(C(=O)N(C)C)n(Cc4c(CO)[nH]cc(C)c4=O)c3C[C@H]2CN1C(=O)c1ccccc1,-1.03,0.966 (inactive),-1.72 (inactive),-0.244 (inactive),1.79 (inactive),0.986 (inactive),-0.0892 (inactive),-1.36 (inactive),-0.932,0.0153
COCCOC(=O)N1C(=O)[C@@]2(c3cc(C#CCC(C(=O)OC)C(=O)OC)ccc31)[C@H](c1ccc(O)cc1)N1[C@H](c3ccccc3)[C@H](c3ccccc3)OC(=O)[C@H]1[C@@H]2C(=O)NC[C@H](O)c1ccccc1,1.78,-0.149 (inactive),0.6 (inactive),0.407 (inactive),-0.489 (inactive),0.592 (inactive),0.416 (inactive),-0.228 (inactive),-2.51,-0.187
COc1ccc(NC(=O)O[C@H]2[C@@H]3OC(=O)[C@H](Cc4cccc(Br)c4)C/C=C/C[C@@H](Cc4cccc(Br)c4)C(=O)O[C@H]3[C@@H](OC)O[C@@H]2CO)cc1,-0.868,-0.413 (inactive),-0.37 (inactive),0.732 (inactive),0.47 (inactive),0.604 (inactive),0.365 (inactive),0.855 (inactive),-0.517,-0.555
